The values below come from PubChem BioAssay (NCATS).

Results filed as inconclusive are left out. Active and inactive are the calls of the source. Unless noted, calls follow the shape of the dose curve; as a rule, active = well fitted curve in the direction sought with a large enough effect; inconclusive = small, poorly fitted or top-dose-only effect, or another doubt; inactive = no such curve, though single readings can be large; an effect the other way counts as inactive or inconclusive.

Assay [1] addresses Lysosomal acid glucosylceramidase (Homo sapiens) (UniProt P04062). Put plainly: Glucocerebrosidase-p2 (AID 348; in the data active = potency below about 10 µM; also: potency is read from the fitted curve at half-maximal effect). As to conditions: purified GBA, blue fluorogenic substrate, 40 min. The essentials:
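Compounds titrated from 0.6 nM upwards against 0.2 nM enzyme in pH 5.9 citric acid/KH2PO4, taurocholate, tween-20; blue fluorogenic substrate 80 uM, 40 min room temperature, stopped and read Ex 365/Em 440 for AC50.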

Assay [2] is described as follows: AP1 Signaling Pathway (AID 357; active = well fitted curve in either direction with a large enough effect, not every such curve was filed as active;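 also: ME-180 reporter cells stimulated with EGF at its EC50 level; % is scaled to controls: 0 for no effect and ±100 for the full control effect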). Conditions: ME-180 AP-1-bla reporter, EGF-induced, beta-lactamase ratio, 5 h; at 7.69 µM (top of the series) unless noted. The essentials: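 Modulation of EGF-driven AP-1 transcription was assessed with a beta-lactamase reporter in ME-180 cells. Compound and EC50 EGF were co-incubated 5 hours at 37 °C before 2.5-hour CCF4 loading at room temperature and dual-emission reading.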

Assay [3] concerns the target Cytochrome P450 1A2 (Homo sapiens) (UniProt P05177). Put plainly: p450-cyp1a2 (AID 410; calls by dose curve; also: potency is read from the fitted curve at half-maximal effect). Conditions: recombinant CYP1A2, luciferin-ME demethylation, luminescence; series mostly up to 57 µM. The essentials:
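Luminescent readout of luciferin formed from Luciferin-ME by human CYP1A2; data normalized against complete inhibition by 57 uM furafylline. Enzyme 20nM, substrate 100uM at Km, 100mM KPO4 buffer, 60 min reaction at room temperature.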

Assay [4] in a line: Stat Signaling Pathway (AID 446; active = well fitted curve in either direction with a large enough effect, not every such curve was filed as active;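 also: ME-180 cervical cancer cells given 40 pM IL-6 alongside compound; SIE-controlled beta-lactamase reporter measured as 460/530 nm FRET emission ratio; % is scaled to controls: 0 for no effect and ±100 for the full control effect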). As to conditions: ME-180 SIE beta-lactamase reporter, IL-6 stimulated, 5 h; at 7.69 µM (top of the series) unless noted. An outline of the steps: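 ME-180 cells carrying a SIE-driven beta-lactamase reporter are stimulated with 40 pM IL-6 for 5 h at 37C in the presence of compound. The 460/530 nm FRET substrate ratio is read after 2.5 h at RT. Data are normalised to 300 pM IL-6 and to 125 nM JAK inhibitor controls.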

In assay [5] the target is Glucocorticoid receptor (Homo sapiens) (UniProt P04150). As to the kind of experiment: GR-EFC Redistribution (AID 451; calls by dose curve; also: potency is read from the fitted curve at half-maximal effect). Conditions: CHO-K1 GR-EFC translocation, beta-gal luminescence, 2 h. An outline of the steps: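 CHO-K1 cells stably expressing nuclear-localized β-gal enzyme acceptor and GR fused C-terminally to the enzyme donor fragment; ligand-driven nuclear translocation restores β-gal by complementation. Compounds titrated up to 46 uM final, 2 h at 37 °C; luminescence read.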
Sequence of Glucocorticoid receptor (Homo sapiens) (P04150 whole entry, looked up, the tested form may be a part): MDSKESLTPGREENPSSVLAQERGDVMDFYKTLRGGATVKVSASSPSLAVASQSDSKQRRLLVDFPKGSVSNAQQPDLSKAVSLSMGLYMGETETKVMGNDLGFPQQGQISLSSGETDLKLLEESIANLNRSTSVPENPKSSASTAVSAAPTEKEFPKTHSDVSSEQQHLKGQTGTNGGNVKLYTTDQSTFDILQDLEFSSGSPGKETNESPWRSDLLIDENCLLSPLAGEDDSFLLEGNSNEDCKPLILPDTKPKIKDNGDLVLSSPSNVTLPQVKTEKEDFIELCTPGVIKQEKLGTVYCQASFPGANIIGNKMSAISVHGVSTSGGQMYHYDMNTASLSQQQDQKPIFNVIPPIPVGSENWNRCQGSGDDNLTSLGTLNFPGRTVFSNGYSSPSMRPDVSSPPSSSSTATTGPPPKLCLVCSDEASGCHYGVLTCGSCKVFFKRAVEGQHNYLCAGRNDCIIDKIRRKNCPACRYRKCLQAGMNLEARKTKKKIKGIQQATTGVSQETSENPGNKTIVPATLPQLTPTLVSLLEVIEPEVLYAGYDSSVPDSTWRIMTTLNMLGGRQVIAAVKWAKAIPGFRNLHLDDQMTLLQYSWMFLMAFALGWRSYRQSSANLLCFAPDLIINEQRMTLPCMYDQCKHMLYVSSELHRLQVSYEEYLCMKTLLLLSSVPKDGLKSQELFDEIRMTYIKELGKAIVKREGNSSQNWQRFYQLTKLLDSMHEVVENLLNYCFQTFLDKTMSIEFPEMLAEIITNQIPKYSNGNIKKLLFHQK

Assay [6] deals with Mitogen-activated protein kinase 10 (Mus musculus) (UniProt Q61831). Put plainly: JNK3 AlphaScreen Assay (AID 530; active = well fitted curve in either direction with a large enough effect, not every such curve was filed as active;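 also: kinase came from lysate of stimulated human HepG2 cells; signal reports phosphorylation of biotinylated GST-cJun 1-79 at Ser73 with 10 µM ATP; % is scaled to controls: 0 for no effect and ±100 for the full control effect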). As to conditions: JNK3 lysate, c-Jun phosphorylation; series mostly up to 57.1 µM. The essentials:
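Inhibitors reduce antibody binding to phosphorylated biotin-cJun, lowering AlphaScreen luminescence. Lysates from HepG2 cells pre-activated by IL-1beta plus TNF-alpha supplied JNK3; compounds were titrated.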

The target in assay [7] is 3',5'-cyclic-AMP phosphodiesterase 4B (Homo sapiens) (UniProt Q07343). Put plainly: qHTS Assay for Inhibitors of PDE-IV (AID 607; active = well fitted activation curve with a large enough effect in the main read-out, with a control signal flat, not every such curve was filed as active; also: % of control where 0% means no effect). Conditions: HEK293 ACTOne CNG channel cells, membrane potential fluorescence; series mostly up to 22.9 µM. The essentials: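 HEK293 ACTOne cells with CNG channel (1000/well), endogenous PDE4; membrane potential dye, compounds up to 22.9 uM final. Fluorescence Ex 535/Em 590; RO 20-1724 (100 uM final) as reference.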
Sequence of 3',5'-cyclic-AMP phosphodiesterase 4B (Homo sapiens) (Q07343 whole entry, looked up): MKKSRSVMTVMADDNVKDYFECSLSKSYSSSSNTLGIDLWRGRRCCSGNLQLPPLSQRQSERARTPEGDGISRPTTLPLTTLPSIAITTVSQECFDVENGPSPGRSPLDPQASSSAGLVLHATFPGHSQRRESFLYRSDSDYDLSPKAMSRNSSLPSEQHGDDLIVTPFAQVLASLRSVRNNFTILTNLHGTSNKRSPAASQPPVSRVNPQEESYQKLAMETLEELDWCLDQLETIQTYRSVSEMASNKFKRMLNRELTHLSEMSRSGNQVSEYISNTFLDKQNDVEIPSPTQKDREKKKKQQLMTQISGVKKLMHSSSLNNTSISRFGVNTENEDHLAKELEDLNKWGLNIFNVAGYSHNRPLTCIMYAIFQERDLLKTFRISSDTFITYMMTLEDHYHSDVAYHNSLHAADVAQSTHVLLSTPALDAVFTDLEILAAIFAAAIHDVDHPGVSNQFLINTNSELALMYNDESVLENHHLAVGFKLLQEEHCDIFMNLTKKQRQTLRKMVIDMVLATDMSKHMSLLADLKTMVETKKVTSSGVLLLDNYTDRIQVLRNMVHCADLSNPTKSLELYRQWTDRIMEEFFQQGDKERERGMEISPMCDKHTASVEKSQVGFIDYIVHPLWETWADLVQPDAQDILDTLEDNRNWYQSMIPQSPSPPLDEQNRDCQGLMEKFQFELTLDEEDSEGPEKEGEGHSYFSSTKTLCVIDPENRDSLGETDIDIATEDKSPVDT

The nature of assay [8]: qHTS Assay for Lipid Storage Modulators (AID 1519; calls by dose curve). As to conditions: Drosophila S3 cells, BODIPY lipid droplet/cell ratio, laser cytometry, cells loaded with oleic acid; for activity change, negative = inhibition: at 57.5 µM (top of the series). The essentials:
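Cells seeded at 5,000 per well were treated with compounds over a concentration series and loaded with oleic acid (400 uM, as added). Lipid droplet fluorescence (488 nm excitation, 500-530 nm channel) was read by laser-scanning cytometry and normalized to 20 uM Triacsin C.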

Assay [9] can be described thus: Primary qHTS for small molecule stabilizers of the endoplasmic reticulum resident proteome: Secreted ER Calcium Modulated Protein (SERCaMP) assay (AID 1508630). Also: % is scaled to controls: 0 for no effect and ±100 for the full control effect. As to conditions: SH-SY5Y GLuc-SERCaMP (Gaussia luciferase released on ER calcium loss) secretion, thapsigargin, luminescence; series mostly up to 38.4 µM. The essentials:
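GLuc-SERCaMP-expressing SH-SY5Y cells, pretreated 16 h with compound, are challenged with thapsigargin to empty ER calcium stores; after 4 h, coelenterazine is added directly to the medium and luminescence is imaged.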
For orientation: In qHTS, concentration-response curves come from the screen itself.

Assay [10] has as its target Glucocorticoid receptor (Homo sapiens) (UniProt P04150). As to the kind of experiment: GR-GFP Redistribution (AID 450;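 active = compounds whose dose series gives a full or clear partial fitted curve of increased nuclear translocation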; also: potency is read from the fitted curve at half-maximal effect). As to conditions: U2OS GR-GFP nuclear translocation, laser cytometry, 2 h.
Assay [11] concerns the target Cytochrome P450 3A4 (Homo sapiens) (UniProt P08684). As to the kind of experiment: qHTS Assay for Activators of Cytochrome P450 3A4 (AID 885). Also: nearly all actives have a fitted effect of over 65% in size. As to conditions: recombinant CYP3A4, Luciferin-PPXE luminescence, 60 min; series mostly up to 57.1 µM. An outline of the steps:
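Human CYP3A4 (20 nM) with Luciferin-PPXE at 25 uM (its KM) in 200 mM KPO4; 10 min compound preincubation, then NADPH regeneration and 60 min reaction at RT. Luciferin read by luminescence; normalized to 57 uM ketoconazole full inhibition.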

Assay [12] is described as follows: Confirmation and Secondary Assay for Modulators of Hemoglobin Beta Chain Splicing at IVS2 654 locus (AID 910).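 Also: per-well total GFP intensity by laser scanning cytometry after 2-day treatment; % of control where 0% means no effect.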 Conditions: HeLa EGFP-654 splicing reporter, GFP fluorescence, 48 h; series mostly up to 38.3 µM. An outline of the steps: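 HeLa cells stably carrying EGFP interrupted by mutant beta-globin IVS2-654 intron (CMV-driven) were treated with compound for 2 days at 37C; corrected splicing was scored as total peak GFP intensity per well (488 nm excitation, 500-520 nm emission).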

A short description of assay [13]: Confirmation and Secondary Assay for Modulators of Hemoglobin Beta Chain Splicing at IVS2 705 locus (AID 930).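 Also: HeLa cells stably expressing the EGFP-705 splicing reporter; % of control where 0% means no effect.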 As to conditions: HeLa EGFP-705 splicing reporter, GFP fluorescence, 48 h; series mostly up to 38.3 µM. The essentials:
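Restored EGFP fluorescence after 2-day compound exposure reports splicing correction in IVS2-705 EGFP reporter HeLa cells; positive control was 500 nM splice-blocking PNA oligo. Signal measured as well total peak GFP intensity (488 nm excitation).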

Assay [14] concerns the target Ubiquitin carboxyl-terminal hydrolase 1 (Homo sapiens) (UniProt O94782). As to the kind of experiment: Inhibitors of USP1/UAF1: Pilot qHTS (AID 504865).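 Also: rhodamine fluorescence freed from ubiquitin-rhodamine substrate followed over time; top concentration of the series differs between compounds; % is scaled to controls: 0 for no effect and ±100 for the full control effect; nearly all actives have a fitted effect of over 35% in size.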 Conditions: purified USP1/UAF1, Ub-rhodamine cleavage fluorescence; series mostly up to 54.9 µM. The essentials:
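USP1/UAF1 complex (1nM) preincubated with compound 15 min at room temperature, then Ub-Rho substrate (150nM final) added. Fluorescence read kinetically at 480/540 nm, 6 reads every 60 seconds. Buffer: 50mM HEPES pH 7.8, 0.5mM EDTA, 0.1 mg/ml BSA, 1mM TCEP, 0.01% Tween-20.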

Assay [15] deals with Cytochrome P450 3A4 (Homo sapiens) (UniProt P08684). As to the kind of experiment: qHTS Assay for Inhibitors and Substrates of Cytochrome P450 3A4 (AID 884). Also: nearly all actives have a fitted effect of over 50% in size. Also: potency is read from the fitted curve at half-maximal effect. Conditions: recombinant CYP3A4, Luciferin-PPXE luminescence; series mostly up to 57.1 µM. An outline of the steps:
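20 nM human CYP3A4 with 25 uM Luciferin-PPXE (at KM) in 200 mM KPO4, preincubated 10 min with compound; NADPH regeneration started a 60 min RT reaction. Luciferin detected by luminescence, normalized to 57 uM ketoconazole as full inhibition.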

Assay [16] deals with Cytochrome P450 2D6 (Homo sapiens) (UniProt P10635). Put plainly: qHTS Assay for Inhibitors and Substrates of Cytochrome P450 2D6 (AID 891). Also: potency is read from the fitted curve at half-maximal effect; nearly all actives have a fitted effect of over 60% in size. As to conditions: recombinant CYP2D6, luciferin-ME EGE luminescence; series mostly up to 57.1 µM. The essentials: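 Human CYP2D6 (5 nM) with 30 uM Luciferin-ME EGE (at Km) in 100 mM KPO4, compound preincubated 10 min, then NADPH regeneration system for 60 min at room temperature. Luciferin read by luminescence; normalized to 1.43 uM quinidine.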

Assay [17] addresses Cytochrome P450 2C9 (Homo sapiens) (UniProt P11712). Put plainly: qHTS Assay for Inhibitors and Substrates of Cytochrome P450 2C9 (AID 883). Also: nearly all actives have a fitted effect of over 60% in size. Also: potency is read from the fitted curve at half-maximal effect. As to conditions: recombinant CYP2C9, luciferin-H luminescence, 60 min; series mostly up to 57.1 µM. An outline of the steps:
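Human CYP2C9 (10nM) hydroxylated Luciferin-H (100uM, at its KM) to luciferin in 25mM KPO4. Compound was preincubated 10 min at 37C, then NADPH regeneration started a 60 min reaction at 37C. Luminescence was read after detection reagent, normalized to 57uM sulphaphenazole.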

In assay [18] the target is Cytochrome P450 2C19 (Homo sapiens) (UniProt P33261). Put plainly: qHTS Assay for Inhibitors and Substrates of Cytochrome P450 2C19 (AID 899). Also: potency is read from the fitted curve at half-maximal effect; nearly all actives have a fitted effect of over 60% in size. As to conditions: recombinant CYP2C19, luciferin-H EGE luminescence; series mostly up to 57.1 µM. An outline of the steps:
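Human CYP2C19 (5nM) with Luciferin-H EGE at 10uM (its KM) in 50mM KPO4 was preincubated with compound for 10 min at 37C. NADPH regeneration started a 60 min 37C reaction. Luciferin was read by luminescence, normalized to 57uM ketoconazole.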

The mark [19] stands for this setting: measured here: cell count channel max response.
[20] abbreviates: measured here: lipid channel max response.

Sequence of Cytochrome P450 1A2 (Homo sapiens) (P05177 whole entry, looked up): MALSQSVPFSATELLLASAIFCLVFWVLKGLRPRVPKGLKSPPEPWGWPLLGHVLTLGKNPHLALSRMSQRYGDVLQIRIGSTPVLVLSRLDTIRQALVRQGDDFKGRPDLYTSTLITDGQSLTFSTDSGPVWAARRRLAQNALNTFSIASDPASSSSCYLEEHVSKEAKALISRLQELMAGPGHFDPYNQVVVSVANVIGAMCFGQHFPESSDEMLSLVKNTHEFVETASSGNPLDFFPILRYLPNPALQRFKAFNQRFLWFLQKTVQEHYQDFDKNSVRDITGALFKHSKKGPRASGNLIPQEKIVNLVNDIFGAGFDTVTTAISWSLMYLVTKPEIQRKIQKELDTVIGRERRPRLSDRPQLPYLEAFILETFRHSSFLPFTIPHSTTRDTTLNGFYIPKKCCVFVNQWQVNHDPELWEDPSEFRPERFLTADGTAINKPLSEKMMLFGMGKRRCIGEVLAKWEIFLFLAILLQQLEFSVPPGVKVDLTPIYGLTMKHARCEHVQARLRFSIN
Sequence of Lysosomal acid glucosylceramidase (Homo sapiens) (P04062 whole entry, looked up): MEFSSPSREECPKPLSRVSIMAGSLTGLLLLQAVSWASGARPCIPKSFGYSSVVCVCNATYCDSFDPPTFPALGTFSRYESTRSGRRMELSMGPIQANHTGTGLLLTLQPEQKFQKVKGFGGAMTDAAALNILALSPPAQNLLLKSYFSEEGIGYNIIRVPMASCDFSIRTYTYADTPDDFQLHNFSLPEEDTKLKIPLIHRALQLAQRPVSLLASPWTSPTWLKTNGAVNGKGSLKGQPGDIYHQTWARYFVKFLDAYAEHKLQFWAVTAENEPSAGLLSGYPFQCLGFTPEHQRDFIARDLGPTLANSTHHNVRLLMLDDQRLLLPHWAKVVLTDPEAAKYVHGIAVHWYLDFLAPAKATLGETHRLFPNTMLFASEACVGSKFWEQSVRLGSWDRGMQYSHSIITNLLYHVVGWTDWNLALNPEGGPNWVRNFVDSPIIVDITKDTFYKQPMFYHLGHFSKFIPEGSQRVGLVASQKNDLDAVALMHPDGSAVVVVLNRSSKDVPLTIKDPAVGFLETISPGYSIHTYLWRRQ
Sequence of Cytochrome P450 3A4 (Homo sapiens) (P08684 whole entry, looked up): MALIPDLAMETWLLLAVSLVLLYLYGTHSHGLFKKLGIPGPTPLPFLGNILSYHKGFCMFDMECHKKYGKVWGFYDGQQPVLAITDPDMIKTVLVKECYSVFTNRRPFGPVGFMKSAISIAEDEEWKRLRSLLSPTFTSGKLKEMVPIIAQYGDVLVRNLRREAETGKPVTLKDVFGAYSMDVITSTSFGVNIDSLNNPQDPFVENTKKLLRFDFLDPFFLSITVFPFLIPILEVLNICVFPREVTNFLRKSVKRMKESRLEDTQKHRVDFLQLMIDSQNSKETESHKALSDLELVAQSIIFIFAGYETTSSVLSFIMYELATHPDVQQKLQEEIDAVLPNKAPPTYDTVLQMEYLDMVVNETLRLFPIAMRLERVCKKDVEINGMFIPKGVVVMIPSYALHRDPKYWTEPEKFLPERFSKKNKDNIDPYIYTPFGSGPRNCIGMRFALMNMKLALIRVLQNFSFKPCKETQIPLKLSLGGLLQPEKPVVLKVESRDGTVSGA
Sequence of Cytochrome P450 2C19 (Homo sapiens) (P33261 whole entry, looked up): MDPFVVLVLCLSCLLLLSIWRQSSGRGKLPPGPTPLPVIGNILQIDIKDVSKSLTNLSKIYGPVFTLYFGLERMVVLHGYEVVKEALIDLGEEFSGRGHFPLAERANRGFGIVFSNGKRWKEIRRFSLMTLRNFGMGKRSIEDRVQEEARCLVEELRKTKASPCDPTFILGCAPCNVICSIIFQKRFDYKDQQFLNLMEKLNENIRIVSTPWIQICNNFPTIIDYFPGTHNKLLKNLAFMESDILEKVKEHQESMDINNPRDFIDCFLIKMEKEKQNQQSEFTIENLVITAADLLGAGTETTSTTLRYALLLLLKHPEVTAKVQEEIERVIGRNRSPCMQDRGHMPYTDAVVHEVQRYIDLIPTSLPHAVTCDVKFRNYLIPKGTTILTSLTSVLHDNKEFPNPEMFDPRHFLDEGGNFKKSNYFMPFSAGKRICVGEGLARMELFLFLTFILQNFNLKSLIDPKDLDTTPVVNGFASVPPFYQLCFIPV
Sequence of Cytochrome P450 2C9 (Homo sapiens) (P11712 whole entry, looked up): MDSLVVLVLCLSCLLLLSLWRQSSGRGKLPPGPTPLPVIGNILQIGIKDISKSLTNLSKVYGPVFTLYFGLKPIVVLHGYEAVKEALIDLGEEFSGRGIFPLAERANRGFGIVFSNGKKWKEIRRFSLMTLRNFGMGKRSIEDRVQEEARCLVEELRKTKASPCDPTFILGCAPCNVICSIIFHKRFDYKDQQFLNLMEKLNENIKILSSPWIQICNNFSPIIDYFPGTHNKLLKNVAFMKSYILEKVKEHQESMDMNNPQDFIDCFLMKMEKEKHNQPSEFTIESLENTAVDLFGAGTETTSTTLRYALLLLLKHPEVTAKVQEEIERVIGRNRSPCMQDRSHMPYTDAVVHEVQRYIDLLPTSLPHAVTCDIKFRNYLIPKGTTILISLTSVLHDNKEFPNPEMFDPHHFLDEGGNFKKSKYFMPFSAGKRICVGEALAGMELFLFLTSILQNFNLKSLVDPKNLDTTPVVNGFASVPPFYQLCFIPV
Sequence of Ubiquitin carboxyl-terminal hydrolase 1 (Homo sapiens) (O94782 whole entry, looked up): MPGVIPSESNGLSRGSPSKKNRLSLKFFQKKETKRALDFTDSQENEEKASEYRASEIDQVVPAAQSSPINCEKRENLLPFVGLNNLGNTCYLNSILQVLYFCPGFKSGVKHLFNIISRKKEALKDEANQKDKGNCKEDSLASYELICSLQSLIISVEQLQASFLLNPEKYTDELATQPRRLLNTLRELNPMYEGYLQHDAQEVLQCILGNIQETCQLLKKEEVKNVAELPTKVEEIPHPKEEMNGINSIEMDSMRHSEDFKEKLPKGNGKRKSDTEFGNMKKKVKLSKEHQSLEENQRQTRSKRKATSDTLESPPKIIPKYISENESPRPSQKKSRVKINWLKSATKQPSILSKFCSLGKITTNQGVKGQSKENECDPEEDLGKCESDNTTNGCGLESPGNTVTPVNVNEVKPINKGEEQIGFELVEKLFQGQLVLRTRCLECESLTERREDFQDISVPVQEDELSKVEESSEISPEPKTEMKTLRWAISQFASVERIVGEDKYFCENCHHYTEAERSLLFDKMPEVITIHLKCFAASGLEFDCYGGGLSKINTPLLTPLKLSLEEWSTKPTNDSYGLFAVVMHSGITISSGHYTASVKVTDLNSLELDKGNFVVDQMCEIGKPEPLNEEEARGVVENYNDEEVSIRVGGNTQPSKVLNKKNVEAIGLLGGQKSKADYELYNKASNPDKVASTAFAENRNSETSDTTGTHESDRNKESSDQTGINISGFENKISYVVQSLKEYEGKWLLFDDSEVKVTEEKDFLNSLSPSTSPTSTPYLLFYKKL

Consider `COCC(=O)N1CCC2(CCN(Cc3ccccc3OC)CC2)CC1`, for which the Potency in [1] is > 11.4 µM (inactive); in assay [5], > 46 µM (inactive). For the same compound, the activity change, negative = inhibition in [2] is -3.62% (inactive); in [8], -2.32% (inactive). In addition, the Potency result in assay [3], in assay [6] and in assay [7] was “inactive” in each case. The activity, negative = inhibition in assay [4] was -4.34% (inactive). Also, the figures for the max response in [8] (setting [19]) and in assay [8] (setting [20]) were -22.5% and -24%, respectively. For the same compound, the outcome in [9] was inactive.
With `CN(C)Cc1ccccc1-c1cncnc1NCc1cccs1`, the Potency in [1] was > 11.4 µM (inactive); in assay [3], 25.1 µM (active); in assay [10], > 46 µM (inactive); in assay [5] it was > 46 µM (inactive). Further, the activity change, negative = inhibition was 8.74% (inactive) in assay [2] and 5.02% (inactive) in assay [8]. Further, the activity, negative = inhibition in assay [4] was -5.04% (inactive). Besides, the Potency entry in assay [6], in assay [7], in assay [11], in assay [12] and in assay [14] was “inactive” each time. The result in assay [13] and in assay [9] was inactive. The max response in assay [8] (setting [19]) amounted to 16.5%; in [8] (setting [20]), 25.4%.
For the compound `CN(C)Cc1ccccc1-c1cncnc1NCc1cccnc1`, the Potency in assay [1] was > 11.4 µM (inactive); in assay [3] it was 12.6 µM (active); in [10] it was > 46 µM (inactive); in assay [5], > 46 µM (inactive); in assay [15], 1.58 µM (active); in assay [16] it was 6.31 µM (active). Further, the activity change, negative = inhibition in assay [2] was -0.642% (inactive); in assay [8] it was 2.08% (inactive). In addition, in [4], the activity, negative = inhibition is 9.42% (inactive). Besides, the Potency result in assay [6], in assay [7], in [11], in assay [12] and in assay [14] was “inactive” in each case. Moreover, the call in assay [13] and in [9] was inactive. Besides, the max response in assay [8] (setting [19]) was 3.75%; in assay [8] (setting [20]), 4.73%.
Regarding `O=C(Nc1cccc(F)c1)N1CC2(CCN(C(=O)c3cc(C(F)(F)F)cc(C(F)(F)F)c3)CC2)C1`, the Potency in [1] is > 11.4 µM (inactive); in [5] it was > 46 µM (inactive). Also, the figures for the activity change, negative = inhibition in [2] and in assay [8] were -25.3% (inactive) and 7.3% (inactive), respectively. The Potency entry in assay [3], in assay [6], in [7], in [17] and in assay [11] was “inactive” in each case. For the same compound, the activity, negative = inhibition in assay [4] was -22% (inactive). For the same compound, the values for the max response in [8] (setting [19]) and in [8] (setting [20]) were 16.9% and 27.5%, respectively. Besides, the result in assay [9] was inactive.
Take `CN(C)c1ccc(-c2cncnc2NCc2ccccc2)cc1`: the Potency in assay [1] is > 11.4 µM (inactive); in assay [3], 1 µM (active); in [10] it was > 46 µM (inactive); in [5], > 46 µM (inactive); in assay [18], 0.398 µM (active). The activity change, negative = inhibition is -0.796% (inactive) in assay [2] and 9.86% (inactive) in assay [8]. The activity, negative = inhibition in [4] was -2.24% (inactive). Also, the Potency entry in assay [15] and in assay [12] was “inactive” throughout. Also, the call in assay [13] and in assay [9] was inactive. Further, the max response in assay [8] (setting [19]) is -3.1%; in [8] (setting [20]) it was 16.1%.
For the compound `Cn1cccc1C(=O)N1CCC2(CC1)CN(c1ccncc1)C2`, the Potency was > 11.4 µM (inactive) in assay [1], > 46 µM (inactive) in [5], 5.01 µM (active) in assay [17] and 1.26 µM (active) in [18]. Also, the activity change, negative = inhibition in assay [2] is -6.05% (inactive); in [8], 2.57% (inactive). The Potency entry in assay [3], in assay [6] and in [7] was “inactive” each time. For the same compound, the activity, negative = inhibition in [4] is -3.69% (inactive). Also, the max response was found to be 0.464% in [8] (setting [19]) and 4.51% in [8] (setting [20]). Further, the result in [9] was inactive.
